# Reference: ChEMBL document CHEMBL3988442, “University of Dundee, Small-Polar-MMV Screening Library” (2021)
# Target: T1, Methionyl-tRNA synthetase, putative (Leishmania donovani (strain BPK282A1)) (UniProt E9BF75)
# T1 sequence (whole entry): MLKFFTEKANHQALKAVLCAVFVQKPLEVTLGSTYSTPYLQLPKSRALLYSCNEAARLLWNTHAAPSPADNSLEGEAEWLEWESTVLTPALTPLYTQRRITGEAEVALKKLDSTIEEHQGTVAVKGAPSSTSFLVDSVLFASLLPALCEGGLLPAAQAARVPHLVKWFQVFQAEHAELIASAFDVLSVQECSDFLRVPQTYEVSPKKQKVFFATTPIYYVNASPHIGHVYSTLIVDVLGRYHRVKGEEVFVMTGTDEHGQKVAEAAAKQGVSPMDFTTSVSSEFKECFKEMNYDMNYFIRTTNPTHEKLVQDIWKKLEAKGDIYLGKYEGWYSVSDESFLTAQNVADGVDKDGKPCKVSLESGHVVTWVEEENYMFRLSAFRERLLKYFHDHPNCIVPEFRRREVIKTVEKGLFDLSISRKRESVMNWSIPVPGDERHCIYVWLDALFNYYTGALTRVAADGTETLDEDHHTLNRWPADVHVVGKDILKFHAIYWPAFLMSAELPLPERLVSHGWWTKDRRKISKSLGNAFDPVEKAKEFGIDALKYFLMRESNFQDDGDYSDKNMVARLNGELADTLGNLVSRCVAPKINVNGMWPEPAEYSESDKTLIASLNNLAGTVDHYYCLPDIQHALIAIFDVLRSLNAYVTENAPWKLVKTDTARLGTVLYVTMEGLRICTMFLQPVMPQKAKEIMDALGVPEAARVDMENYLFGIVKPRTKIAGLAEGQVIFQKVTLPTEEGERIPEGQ
# Assay: Leishmania donovani Methionine tRNA synthetase (LdMetRS):v7. Dose response assay
# Type: functional
# Set-up: conc 80 nM, time 150 minutes
smiles,measurement,setting,value
O=C(NCC1(O)CCCCC1)c1cc(=O)c2cc[nH]c(=O)c2o1,PXC50,MAX_EFFECT 6.333973129,< 4
same,PXC50,MAX_EFFECT 9.409888357,< 4
CCc1nc(NCCO)c2cc(CC)sc2n1,PXC50,MAX_EFFECT 6.532663317,< 4
same,PXC50,MAX_EFFECT 10.07371007,< 4
Cc1cc(C(F)(F)F)nc(NCCc2ccccc2)n1,PXC50,MAX_EFFECT 6.557377049,< 4
same,PXC50,MAX_EFFECT 10.16042781,< 4
Cn1cc(CN2CCC(F)(F)C3(CCN(c4ccccn4)C3)C2)cn1 (stereo not given),PXC50,MAX_EFFECT 6.802721088,< 4
same,PXC50,MAX_EFFECT 8.971962617,< 4
CCc1nc(N2CCN(CC)CC2)c2cc(CC)sc2n1,PXC50,MAX_EFFECT 7.407407407,< 4
same,PXC50,MAX_EFFECT 9.066666667,< 4
CCNc1nc(CC)nc2sc(CC)cc12,PXC50,MAX_EFFECT 7.537688442,< 4
same,PXC50,MAX_EFFECT 11.05651106,< 4
CNC(=O)CNc1nc(C)nc2sc3c(c12)CCC3,PXC50,MAX_EFFECT 7.888040712,< 4
same,PXC50,MAX_EFFECT 9.319899244,< 4
CC(O)CNc1nc(CN2CCCCC2)nc2sc3c(c12)CCCC3 (stereo not given),PXC50,MAX_EFFECT 8.108108108,< 4
same,PXC50,MAX_EFFECT 9.547738693,< 4
Cc1sc2nc(-c3cccnc3)nc(NCCOCCO)c2c1C,PXC50,MAX_EFFECT 9.042553191,< 4
same,PXC50,MAX_EFFECT 9.844559585,< 4
Cc1sc2nc(CN3CCOCC3)nc(NC3CCS(=O)(=O)C3)c2c1C (stereo not given),PXC50,MAX_EFFECT 9.625668449,< 4
same,PXC50,MAX_EFFECT 10.38251366,< 4
Cn1ccnc1CN1CCC(F)(F)C2(CCN(c3cccnc3)C2)C1 (stereo not given),PXC50,MAX_EFFECT 9.719626168,< 4
same,PXC50,MAX_EFFECT 11.33786848,< 4
COc1ccccc1C1(CNc2nnc(C)c(C)c2C#N)CCOCC1,PXC50,MAX_EFFECT 9.85915493,< 4
same,PXC50,MAX_EFFECT 18.33333333,< 4
CN1CCN(c2ccc3ccc(C(=O)N4CCCO4)cn23)CC1,PXC50,MAX_EFFECT 9.85915493,< 4
same,PXC50,MAX_EFFECT 16.48148148,< 4
Cc1ccc(N2CCC3(CN(Cc4ccncc4)CCC3(F)F)C2)nn1 (stereo not given),PXC50,MAX_EFFECT 9.977324263,< 4
same,PXC50,MAX_EFFECT 11.58878505,< 4
Cc1cc(N)n(-c2nc(C)nc3sc4c(c23)CCCC4)n1,PXC50,MAX_EFFECT 11.22994652,< 4
same,PXC50,MAX_EFFECT 12.02185792,< 4
CCc1nc(NCCCC(=O)O)c2cc(CC)sc2n1,PXC50,MAX_EFFECT 11.55778894,< 4
same,PXC50,MAX_EFFECT 13.02211302,< 4
CCNc1cc(-c2ccccn2)nc(Nc2ccc(F)cc2)n1,PXC50,MAX_EFFECT 11.72707889,< 4
same,PXC50,MAX_EFFECT 12.21532091,< 4
Nc1noc2ccc(-c3cnc4ccc(N5CCOCC5)nn34)cc12,PXC50,MAX_EFFECT 12.21374046,< 4
same,PXC50,MAX_EFFECT 20.61403509,< 4
CCCN(CCOC)c1nc(C)nc2sccc12,PXC50,MAX_EFFECT 12.79373368,< 4
same,PXC50,MAX_EFFECT 15.14360313,< 4
CCc1nc(N2CCCC(C(=O)O)C2)c2c3c(sc2n1)CCC3 (stereo not given),PXC50,MAX_EFFECT 18.93939394,< 4
same,PXC50,MAX_EFFECT 20.91836735,< 4
CC(C)C[C@H](N)COc1ccccc1-c1ccccc1,PXC50,MAX_EFFECT 19.82942431,< 4
same,PXC50,MAX_EFFECT 21.32505176,< 4
COCCNc1nc(N2CCCC2)nc2sc3c(c12)CCCC3,PXC50,MAX_EFFECT 20.83333333,< 4
same,PXC50,MAX_EFFECT 36.40350877,< 4
CCc1nc(N2CCN(c3ncccn3)CC2)c2cc(CC)sc2n1,PXC50,MAX_EFFECT 23.46666667,< 4
same,PXC50,MAX_EFFECT 25.3968254,< 4
CC(C)C[C@H](N)COc1ccc(OCc2ccccc2)c(F)c1,PXC50,MAX_EFFECT 25.05175983,< 4
same,PXC50,MAX_EFFECT 28.78464819,< 4
Cc1nccn1CCCn1cncc1-c1ccc2c(c1)CC(C)N2C (stereo not given),PXC50,MAX_EFFECT 28.57142857,< 4
same,PXC50,MAX_EFFECT 43.36448598,< 4
Cc1cc2c(N3CCCCC3)nc(-c3cccnc3)nc2s1,PXC50,MAX_EFFECT 30.15075377,< 4
same,PXC50,MAX_EFFECT 37.1007371,< 4
N[C@H](COc1cccc(F)c1Oc1ccc(Cl)cc1)Cc1ccccc1,PXC50,"BOTTOM 1.014480123, HILLSLOPE 1.236846962, MAX_EFFECT 63.97515528, TOP 100.0",4.22
same,PXC50,"BOTTOM 4.768215501, HILLSLOPE 2.241755438, MAX_EFFECT 75.26652452, TOP 100.0",4.22
Cc1cc(C)n(-c2nc(N(C)C)c3c4c(sc3n2)CCCC4)n1,PXC50,"BOTTOM 3.265302341, HILLSLOPE 1.809282706, MAX_EFFECT 78.125, TOP 100.0",4.28
same,PXC50,"BOTTOM 6.620107204, HILLSLOPE 2.145601955, MAX_EFFECT 79.8245614, TOP 100.0",4.28
N[C@H](COc1cccc(F)c1Oc1ccc(Cl)cc1)c1ccccc1,PXC50,"BOTTOM 4.511954534, HILLSLOPE 1.875524354, MAX_EFFECT 67.28778468, TOP 93.68195714",4.2
same,PXC50,"BOTTOM -3.133728258, HILLSLOPE 1.050142996, MAX_EFFECT 53.9445629, TOP 100.0",4.1
COCCNC(=O)c1ccc2ccc(N3CCN(CC4CC4)CC3)n2c1,PXC50,"BOTTOM 5.874206897, HILLSLOPE 1.640597442, MAX_EFFECT 51.96261682, TOP 70.05301325",4.26
same,PXC50,MAX_EFFECT 46.71201814,< 4
